# In the supplement of paper PMC11732987, “Enantioselective OTUD7B fragment discovery through chemoproteomics screening and high-throughput optimisation” (Communications Chemistry, 2025):
# Values without a mark were called inactive.
# Experiments:
# Assay in all cases: log2 ratio of Biotin-Ahx-Ub-VS probe labelling (fragment/DMSO); higher = less target engagement (more negative = stronger competition), active = hit call of the paper (q ≤ 0.05, log2 ratio ≤ -1)
# Conditions in all cases: compound concentration: 200 uM; treatment time: 3 h
# [1] = target: T1, ALG13 (UniProt Q9NP73)
# T1 sequence (whole entry): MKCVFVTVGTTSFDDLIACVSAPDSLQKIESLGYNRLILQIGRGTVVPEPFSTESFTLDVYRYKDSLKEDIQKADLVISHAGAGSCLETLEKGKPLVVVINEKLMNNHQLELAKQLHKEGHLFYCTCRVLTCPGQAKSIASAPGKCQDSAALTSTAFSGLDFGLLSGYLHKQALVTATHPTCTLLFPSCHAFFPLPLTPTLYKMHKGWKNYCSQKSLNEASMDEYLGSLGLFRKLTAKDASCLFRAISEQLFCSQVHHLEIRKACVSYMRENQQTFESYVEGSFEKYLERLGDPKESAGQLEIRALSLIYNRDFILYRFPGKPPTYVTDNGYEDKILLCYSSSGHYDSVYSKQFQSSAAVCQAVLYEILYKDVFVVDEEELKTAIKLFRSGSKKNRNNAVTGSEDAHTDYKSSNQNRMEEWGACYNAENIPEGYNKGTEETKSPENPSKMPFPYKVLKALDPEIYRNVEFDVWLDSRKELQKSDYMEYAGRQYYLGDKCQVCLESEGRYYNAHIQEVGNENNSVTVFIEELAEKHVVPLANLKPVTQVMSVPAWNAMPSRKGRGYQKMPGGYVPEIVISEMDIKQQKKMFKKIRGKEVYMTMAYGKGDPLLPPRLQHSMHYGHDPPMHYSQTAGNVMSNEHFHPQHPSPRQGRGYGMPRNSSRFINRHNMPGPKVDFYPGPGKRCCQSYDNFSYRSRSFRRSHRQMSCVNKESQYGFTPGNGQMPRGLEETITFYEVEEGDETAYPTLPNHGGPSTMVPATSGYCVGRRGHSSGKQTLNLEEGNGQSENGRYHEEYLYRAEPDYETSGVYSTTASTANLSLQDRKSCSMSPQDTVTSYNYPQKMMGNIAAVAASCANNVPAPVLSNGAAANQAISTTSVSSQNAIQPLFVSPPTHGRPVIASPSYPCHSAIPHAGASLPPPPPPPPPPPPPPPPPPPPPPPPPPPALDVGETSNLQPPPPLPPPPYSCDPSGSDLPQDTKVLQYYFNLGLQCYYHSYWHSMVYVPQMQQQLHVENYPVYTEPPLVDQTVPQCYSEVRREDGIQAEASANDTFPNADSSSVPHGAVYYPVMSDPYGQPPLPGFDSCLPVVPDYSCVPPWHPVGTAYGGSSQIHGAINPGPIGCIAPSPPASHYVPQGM
# How it was run: (§1)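 Fragment (200 µM) or vehicle was incubated for 3 h with triplicate HEK293T lysate samples of 495 µg, which were then treated with Biotin-Ahx-Ub-VS at 0.5 µM final for 1 h. Labelled DUBs were enriched on NeutrAvidin, digested with LysC and trypsin, and analysed by diaPASEF LC-MS/MS. Values are average log2 fragment/vehicle ratios from an unpaired t-test on global-median-normalised Spectronaut label-free quantities, using proteins with ≥2 unique peptides.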
# [2] = target: ATXN3 (UniProt P54252)
# Chain of ATXN3 (P54252 whole entry): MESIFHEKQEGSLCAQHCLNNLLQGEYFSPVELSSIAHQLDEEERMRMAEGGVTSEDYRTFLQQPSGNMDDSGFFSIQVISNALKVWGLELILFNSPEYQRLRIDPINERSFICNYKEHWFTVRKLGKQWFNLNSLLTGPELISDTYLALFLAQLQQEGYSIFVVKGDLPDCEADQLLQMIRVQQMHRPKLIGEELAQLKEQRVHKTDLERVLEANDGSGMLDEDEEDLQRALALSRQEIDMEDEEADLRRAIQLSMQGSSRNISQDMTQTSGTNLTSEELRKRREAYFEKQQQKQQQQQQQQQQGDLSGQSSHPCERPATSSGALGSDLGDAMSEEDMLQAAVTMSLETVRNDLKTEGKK
# How it was run: as §1
# [3] = target: T2, BAP1 (UniProt Q92560)
# T2 sequence (whole entry): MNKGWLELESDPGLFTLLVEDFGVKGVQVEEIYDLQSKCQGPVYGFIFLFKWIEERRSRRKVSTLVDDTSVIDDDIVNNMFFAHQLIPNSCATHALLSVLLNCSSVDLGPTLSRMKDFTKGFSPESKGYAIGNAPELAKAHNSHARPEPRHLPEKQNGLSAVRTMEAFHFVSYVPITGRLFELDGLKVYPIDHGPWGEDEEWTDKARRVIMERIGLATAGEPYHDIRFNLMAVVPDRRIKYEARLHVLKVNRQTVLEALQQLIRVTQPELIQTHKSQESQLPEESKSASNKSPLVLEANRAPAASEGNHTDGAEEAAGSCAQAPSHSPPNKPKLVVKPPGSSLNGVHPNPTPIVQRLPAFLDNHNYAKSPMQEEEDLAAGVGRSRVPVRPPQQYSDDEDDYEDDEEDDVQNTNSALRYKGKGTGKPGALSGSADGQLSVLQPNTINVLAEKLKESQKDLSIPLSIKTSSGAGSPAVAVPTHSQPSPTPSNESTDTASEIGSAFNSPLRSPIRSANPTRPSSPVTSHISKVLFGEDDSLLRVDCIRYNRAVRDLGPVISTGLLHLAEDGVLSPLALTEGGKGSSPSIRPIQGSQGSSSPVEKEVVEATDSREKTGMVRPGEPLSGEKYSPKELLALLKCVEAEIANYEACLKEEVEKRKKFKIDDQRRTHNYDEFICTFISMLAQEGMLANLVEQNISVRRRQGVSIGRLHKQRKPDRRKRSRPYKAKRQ
# How it was run: as §1
# [4] = target: EIF3F (UniProt O00303)
# Chain of EIF3F (O00303 whole entry): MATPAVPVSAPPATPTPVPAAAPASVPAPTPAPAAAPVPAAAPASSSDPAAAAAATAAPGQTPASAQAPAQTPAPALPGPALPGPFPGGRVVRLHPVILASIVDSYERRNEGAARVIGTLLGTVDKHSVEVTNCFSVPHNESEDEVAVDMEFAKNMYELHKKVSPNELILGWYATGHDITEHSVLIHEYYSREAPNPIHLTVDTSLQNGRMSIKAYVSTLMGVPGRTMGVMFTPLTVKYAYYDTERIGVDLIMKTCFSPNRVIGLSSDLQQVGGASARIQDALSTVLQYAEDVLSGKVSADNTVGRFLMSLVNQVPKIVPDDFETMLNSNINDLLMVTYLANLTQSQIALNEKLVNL
# How it was run: as §1
# [5] = target: EIF3H (UniProt O15372)
# Chain of EIF3H (O15372 whole entry): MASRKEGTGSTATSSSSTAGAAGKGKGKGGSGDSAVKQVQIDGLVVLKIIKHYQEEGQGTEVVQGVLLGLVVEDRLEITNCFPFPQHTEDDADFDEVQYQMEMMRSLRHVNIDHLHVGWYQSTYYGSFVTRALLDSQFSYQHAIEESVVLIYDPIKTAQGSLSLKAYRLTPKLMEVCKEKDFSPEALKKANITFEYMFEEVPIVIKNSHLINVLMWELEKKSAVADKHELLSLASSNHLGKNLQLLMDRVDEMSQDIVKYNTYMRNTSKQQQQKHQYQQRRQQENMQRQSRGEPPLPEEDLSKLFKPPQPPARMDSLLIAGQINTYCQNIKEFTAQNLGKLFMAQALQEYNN
# How it was run: as §1
# [6] = target: T3, FAM105A (UniProt Q9NUU6)
# T3 sequence (whole entry): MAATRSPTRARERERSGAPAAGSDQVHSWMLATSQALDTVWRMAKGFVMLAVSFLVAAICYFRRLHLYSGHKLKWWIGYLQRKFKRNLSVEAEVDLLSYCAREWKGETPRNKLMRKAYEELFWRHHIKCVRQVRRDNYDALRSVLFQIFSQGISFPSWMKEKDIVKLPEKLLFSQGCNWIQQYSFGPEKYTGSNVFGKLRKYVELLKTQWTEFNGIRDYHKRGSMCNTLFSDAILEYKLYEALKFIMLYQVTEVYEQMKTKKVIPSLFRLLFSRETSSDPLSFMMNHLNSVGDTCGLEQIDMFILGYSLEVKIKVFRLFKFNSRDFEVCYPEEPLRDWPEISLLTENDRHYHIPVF
# How it was run: as §1
# [7] = target: OTUB1 (UniProt Q96FW1)
# Chain of OTUB1 (Q96FW1 whole entry): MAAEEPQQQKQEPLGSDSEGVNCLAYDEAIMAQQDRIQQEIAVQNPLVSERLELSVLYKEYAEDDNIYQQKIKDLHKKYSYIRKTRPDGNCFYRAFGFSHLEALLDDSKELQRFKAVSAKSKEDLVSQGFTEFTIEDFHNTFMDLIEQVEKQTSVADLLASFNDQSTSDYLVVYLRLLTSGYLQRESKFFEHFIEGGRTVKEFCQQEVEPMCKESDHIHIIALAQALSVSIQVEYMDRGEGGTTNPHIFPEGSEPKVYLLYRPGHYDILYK
# How it was run: as §1
# [8] = target: T4, OTUD4 (UniProt Q01804)
# T4 sequence (whole entry): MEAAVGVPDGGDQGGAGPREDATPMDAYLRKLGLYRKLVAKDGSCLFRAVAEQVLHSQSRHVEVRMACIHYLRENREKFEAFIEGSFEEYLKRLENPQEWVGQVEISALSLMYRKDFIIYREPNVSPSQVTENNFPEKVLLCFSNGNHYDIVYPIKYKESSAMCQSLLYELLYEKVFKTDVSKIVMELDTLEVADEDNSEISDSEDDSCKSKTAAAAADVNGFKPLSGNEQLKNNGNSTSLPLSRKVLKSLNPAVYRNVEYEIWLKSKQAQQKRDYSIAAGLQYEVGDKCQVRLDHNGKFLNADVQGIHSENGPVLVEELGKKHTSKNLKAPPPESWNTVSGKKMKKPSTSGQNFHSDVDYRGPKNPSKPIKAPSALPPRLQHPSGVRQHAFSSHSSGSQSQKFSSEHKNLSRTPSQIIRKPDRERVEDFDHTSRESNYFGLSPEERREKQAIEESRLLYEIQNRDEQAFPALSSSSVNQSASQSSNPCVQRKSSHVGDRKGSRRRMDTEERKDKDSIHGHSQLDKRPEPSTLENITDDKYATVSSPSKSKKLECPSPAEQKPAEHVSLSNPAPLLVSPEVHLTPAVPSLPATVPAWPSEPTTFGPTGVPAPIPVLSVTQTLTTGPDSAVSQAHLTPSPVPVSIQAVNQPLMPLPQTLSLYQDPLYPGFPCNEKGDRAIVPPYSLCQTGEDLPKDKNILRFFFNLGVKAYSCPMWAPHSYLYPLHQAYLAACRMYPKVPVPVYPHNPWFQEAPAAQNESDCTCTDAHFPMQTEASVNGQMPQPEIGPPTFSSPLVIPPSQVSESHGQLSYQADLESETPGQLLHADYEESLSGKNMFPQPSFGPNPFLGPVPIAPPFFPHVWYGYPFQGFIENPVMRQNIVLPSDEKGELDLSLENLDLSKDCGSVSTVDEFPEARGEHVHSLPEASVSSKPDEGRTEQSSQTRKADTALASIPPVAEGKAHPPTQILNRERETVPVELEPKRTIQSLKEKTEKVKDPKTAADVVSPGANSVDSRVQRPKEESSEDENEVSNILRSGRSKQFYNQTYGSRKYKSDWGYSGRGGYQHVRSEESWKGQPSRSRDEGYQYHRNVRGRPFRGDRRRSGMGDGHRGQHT
# How it was run: as §1
# [9] = target: T5, OTUD5 (UniProt Q96G74)
# T5 sequence (whole entry): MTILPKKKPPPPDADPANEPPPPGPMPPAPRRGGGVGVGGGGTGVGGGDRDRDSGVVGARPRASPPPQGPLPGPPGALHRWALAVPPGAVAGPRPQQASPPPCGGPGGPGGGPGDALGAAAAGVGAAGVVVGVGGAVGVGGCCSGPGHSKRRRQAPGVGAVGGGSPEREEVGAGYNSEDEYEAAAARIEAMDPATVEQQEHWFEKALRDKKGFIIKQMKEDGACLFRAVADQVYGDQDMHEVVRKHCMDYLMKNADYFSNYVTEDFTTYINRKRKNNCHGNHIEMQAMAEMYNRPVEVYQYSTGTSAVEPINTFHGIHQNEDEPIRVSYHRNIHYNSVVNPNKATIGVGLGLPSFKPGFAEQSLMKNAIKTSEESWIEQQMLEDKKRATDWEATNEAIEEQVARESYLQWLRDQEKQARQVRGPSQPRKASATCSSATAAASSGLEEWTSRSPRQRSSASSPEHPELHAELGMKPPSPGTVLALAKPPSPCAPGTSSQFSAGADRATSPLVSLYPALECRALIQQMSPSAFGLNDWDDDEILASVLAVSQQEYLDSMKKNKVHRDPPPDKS
# How it was run: as §1
smiles,measurement,setting,value
O=C(CCl)NCc1noc(C2CC2)n1,log2 ratio of Biotin-Ahx-Ub-VS probe labelling,[1],0.174
same,log2 ratio of Biotin-Ahx-Ub-VS probe labelling,[2],-0.198
same,log2 ratio of Biotin-Ahx-Ub-VS probe labelling,[3],-1.08 (active)
same,log2 ratio of Biotin-Ahx-Ub-VS probe labelling,[4],-0.262
same,log2 ratio of Biotin-Ahx-Ub-VS probe labelling,[5],0.143
same,log2 ratio of Biotin-Ahx-Ub-VS probe labelling,[6],0.00371
same,log2 ratio of Biotin-Ahx-Ub-VS probe labelling,[7],-0.305
same,log2 ratio of Biotin-Ahx-Ub-VS probe labelling,[8],-0.405
same,log2 ratio of Biotin-Ahx-Ub-VS probe labelling,[9],-0.391
